In PubChem BioAssay AID1159580 (chemical genetic matrix, 2015):
Among all 5,500 compounds or so, about 2,000 (36%) were called active. About 18% were inconclusive and are not listed. No stated cut-off is given here; in the data, active means normalized growth mostly below about 0.91 (no sharp cut-off); inconclusive means no clear call, values can overlap the other calls; inactive means mostly above about 0.92. The list shows a part of the results.

Experiment: chemical genetic growth profiling, strain panel (AID 1159580);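 further: tested at 20 µM; growth read once vehicle control cultures reached saturation at 30 °C; 1 = growth at the plate median or of vehicle wells; lower values mean less growth of the strain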
Details: S. cerevisiae deletion strains, growth OD

Measured: normalized growth

NC1=C(c2ccccc2)C(=O)NC1=O
inactive: locus YAL013W, strain DEP1, active compounds read low 1.01 | locus YBR229C, strain ROT2, active compounds read low 1.05 | locus YCL061C, strain MRC1, active compounds read low 1.03 | locus YDL101C, strain DUN1, active compounds read low 0.993 | locus YDR150W, strain NUM1, active compounds read low 0.991 | locus YEL061C, strain CIN8, active compounds read low 0.999 | locus YGR078C, strain PAC10, active compounds read low 0.998 | locus YGR229C, strain SMI1, active compounds read low 1.01 | locus YHR030C, strain SLT2, active compounds read low 1.02 | locus YHR087W, strain rtc3, active compounds read low 0.988 | locus YJR043C, strain POL32, active compounds read low 1.01 | locus YJR075W, strain HOC1, active compounds read low 0.95 | locus YLR039C, strain RIC1, active compounds read low 1.02 | locus YLR058C, strain SHM2 (second series), active compounds read low 1.02 | locus YLR085C, strain ARP6, active compounds read low 0.946 | locus YLR262C, strain YPT6, active compounds read low 1.01 | locus YML094W, strain GIM5, active compounds read low 0.993 | locus YMR219W, strain ESC1, active compounds read low 0.984 | locus YMR263W, strain SAP30, active compounds read low 1.01 | locus YNL128W, strain TEP1, active compounds read low 1.03 | locus YNL153C, strain GIM3, active compounds read low 1 | locus YNL298W, strain CLA4 (second series), active compounds read low 0.996 | locus YNL322C, strain KRE1, active compounds read low 1 | locus YNR030W, strain Alg12, active compounds read low 0.989 | locus YPL055C, strain LGE1, active compounds read low 0.994 | locus YPL241C, strain CIN2, active compounds read low 1.01 | locus YPR135W, strain CTF4, active compounds read low 0.974
